Results: publication PMC4631838

Legend:
Assay in all cases: cross-link between two proteins; cross-linking mass spectrometry
[1] = molecular target: DNA-directed RNA polymerase II subunit RPB11 (UniProt P38902)
[2] = molecular target: DNA-directed RNA polymerase II subunit RPB9 (UniProt P27999)
[3] = molecular target: DNA-directed RNA polymerases I, II, and III subunit RPABC1 (UniProt P20434)
[4] = molecular target: DNA-directed RNA polymerases I, II, and III subunit RPABC2 (UniProt P20435)
[5] = molecular target: DNA-directed RNA polymerases I, II, and III subunit RPABC3 (UniProt P20436)
Sequence of DNA-directed RNA polymerases I, II, and III subunit RPABC3 (P20436 whole entry): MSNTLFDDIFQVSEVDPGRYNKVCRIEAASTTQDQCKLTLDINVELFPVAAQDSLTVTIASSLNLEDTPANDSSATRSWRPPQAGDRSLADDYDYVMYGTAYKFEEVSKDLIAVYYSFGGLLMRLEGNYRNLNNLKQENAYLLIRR

[6] = molecular target: DNA-directed RNA polymerase II subunit RPB7 (UniProt P34087)
Sequence of DNA-directed RNA polymerase II subunit RPB7 (P34087 whole entry): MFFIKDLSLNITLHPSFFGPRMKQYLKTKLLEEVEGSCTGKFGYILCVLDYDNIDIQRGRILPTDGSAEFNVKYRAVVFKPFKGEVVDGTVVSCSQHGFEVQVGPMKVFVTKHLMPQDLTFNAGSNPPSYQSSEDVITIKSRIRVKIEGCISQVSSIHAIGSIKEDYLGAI

[7] = molecular target: DNA-directed RNA polymerase II subunit RPB3 (UniProt P16370)
Sequence of DNA-directed RNA polymerase II subunit RPB3 (P16370 whole entry): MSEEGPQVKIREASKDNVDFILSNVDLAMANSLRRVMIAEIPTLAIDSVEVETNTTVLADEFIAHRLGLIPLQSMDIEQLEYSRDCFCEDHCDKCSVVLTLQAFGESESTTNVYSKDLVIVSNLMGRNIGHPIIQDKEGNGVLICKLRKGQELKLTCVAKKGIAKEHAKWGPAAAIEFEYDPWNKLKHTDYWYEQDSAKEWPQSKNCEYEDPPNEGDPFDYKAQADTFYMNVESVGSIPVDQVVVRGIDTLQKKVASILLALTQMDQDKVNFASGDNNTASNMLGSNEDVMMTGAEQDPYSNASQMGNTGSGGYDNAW

Sequence of DNA-directed RNA polymerase II subunit RPB1, P04050 (P04050 whole entry): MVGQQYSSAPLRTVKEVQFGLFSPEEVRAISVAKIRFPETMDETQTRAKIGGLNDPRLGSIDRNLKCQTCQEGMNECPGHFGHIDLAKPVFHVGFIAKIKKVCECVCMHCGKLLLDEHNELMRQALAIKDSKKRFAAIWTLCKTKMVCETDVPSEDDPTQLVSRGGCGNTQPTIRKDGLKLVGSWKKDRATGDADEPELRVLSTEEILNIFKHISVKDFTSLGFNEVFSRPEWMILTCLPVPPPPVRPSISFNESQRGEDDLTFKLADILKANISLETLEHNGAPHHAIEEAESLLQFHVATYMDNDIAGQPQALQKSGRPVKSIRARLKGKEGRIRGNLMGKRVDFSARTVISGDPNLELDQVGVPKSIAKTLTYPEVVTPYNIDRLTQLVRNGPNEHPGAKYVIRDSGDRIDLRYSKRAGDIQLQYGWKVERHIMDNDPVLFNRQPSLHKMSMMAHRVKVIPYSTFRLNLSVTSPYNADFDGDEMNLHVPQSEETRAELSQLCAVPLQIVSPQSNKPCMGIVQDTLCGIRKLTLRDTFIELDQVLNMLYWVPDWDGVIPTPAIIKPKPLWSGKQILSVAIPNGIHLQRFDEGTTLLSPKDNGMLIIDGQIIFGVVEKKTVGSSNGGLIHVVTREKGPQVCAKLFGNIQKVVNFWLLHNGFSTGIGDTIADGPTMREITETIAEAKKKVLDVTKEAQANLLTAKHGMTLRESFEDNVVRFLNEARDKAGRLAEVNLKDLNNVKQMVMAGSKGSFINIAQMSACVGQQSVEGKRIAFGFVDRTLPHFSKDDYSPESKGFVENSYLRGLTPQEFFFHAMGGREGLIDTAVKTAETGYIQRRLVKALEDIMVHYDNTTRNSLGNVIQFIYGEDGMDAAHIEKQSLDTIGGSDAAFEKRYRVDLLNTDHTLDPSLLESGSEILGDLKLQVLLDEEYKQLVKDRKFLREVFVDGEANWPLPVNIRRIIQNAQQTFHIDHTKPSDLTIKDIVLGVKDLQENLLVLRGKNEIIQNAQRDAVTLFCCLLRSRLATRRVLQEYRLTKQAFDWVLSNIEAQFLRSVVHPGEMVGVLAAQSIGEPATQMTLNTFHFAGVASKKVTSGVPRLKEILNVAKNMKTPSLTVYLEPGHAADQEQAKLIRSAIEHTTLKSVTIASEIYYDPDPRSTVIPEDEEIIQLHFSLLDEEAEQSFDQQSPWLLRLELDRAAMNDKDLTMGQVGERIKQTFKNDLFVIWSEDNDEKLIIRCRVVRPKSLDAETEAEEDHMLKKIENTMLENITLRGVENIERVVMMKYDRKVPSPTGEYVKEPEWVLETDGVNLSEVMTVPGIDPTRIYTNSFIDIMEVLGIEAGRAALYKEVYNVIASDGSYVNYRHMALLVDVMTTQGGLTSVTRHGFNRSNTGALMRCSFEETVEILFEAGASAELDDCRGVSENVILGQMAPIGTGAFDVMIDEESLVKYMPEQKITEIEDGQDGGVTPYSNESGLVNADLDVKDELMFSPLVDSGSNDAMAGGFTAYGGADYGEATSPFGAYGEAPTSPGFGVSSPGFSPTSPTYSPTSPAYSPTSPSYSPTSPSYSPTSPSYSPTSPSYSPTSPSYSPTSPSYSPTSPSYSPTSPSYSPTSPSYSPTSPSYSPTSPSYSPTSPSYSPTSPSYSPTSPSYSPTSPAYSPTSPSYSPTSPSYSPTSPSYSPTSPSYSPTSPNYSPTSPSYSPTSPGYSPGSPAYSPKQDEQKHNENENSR
Sequence of DNA-directed RNA polymerases I, II, and III subunit RPABC2 (P20435 whole entry): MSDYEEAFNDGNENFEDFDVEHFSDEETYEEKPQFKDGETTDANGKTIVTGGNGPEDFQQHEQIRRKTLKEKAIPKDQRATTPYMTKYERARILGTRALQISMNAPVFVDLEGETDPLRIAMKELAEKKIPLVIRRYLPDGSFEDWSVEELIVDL
Sequence of DNA-directed RNA polymerase II subunit RPB2, P08518 (P08518 whole entry): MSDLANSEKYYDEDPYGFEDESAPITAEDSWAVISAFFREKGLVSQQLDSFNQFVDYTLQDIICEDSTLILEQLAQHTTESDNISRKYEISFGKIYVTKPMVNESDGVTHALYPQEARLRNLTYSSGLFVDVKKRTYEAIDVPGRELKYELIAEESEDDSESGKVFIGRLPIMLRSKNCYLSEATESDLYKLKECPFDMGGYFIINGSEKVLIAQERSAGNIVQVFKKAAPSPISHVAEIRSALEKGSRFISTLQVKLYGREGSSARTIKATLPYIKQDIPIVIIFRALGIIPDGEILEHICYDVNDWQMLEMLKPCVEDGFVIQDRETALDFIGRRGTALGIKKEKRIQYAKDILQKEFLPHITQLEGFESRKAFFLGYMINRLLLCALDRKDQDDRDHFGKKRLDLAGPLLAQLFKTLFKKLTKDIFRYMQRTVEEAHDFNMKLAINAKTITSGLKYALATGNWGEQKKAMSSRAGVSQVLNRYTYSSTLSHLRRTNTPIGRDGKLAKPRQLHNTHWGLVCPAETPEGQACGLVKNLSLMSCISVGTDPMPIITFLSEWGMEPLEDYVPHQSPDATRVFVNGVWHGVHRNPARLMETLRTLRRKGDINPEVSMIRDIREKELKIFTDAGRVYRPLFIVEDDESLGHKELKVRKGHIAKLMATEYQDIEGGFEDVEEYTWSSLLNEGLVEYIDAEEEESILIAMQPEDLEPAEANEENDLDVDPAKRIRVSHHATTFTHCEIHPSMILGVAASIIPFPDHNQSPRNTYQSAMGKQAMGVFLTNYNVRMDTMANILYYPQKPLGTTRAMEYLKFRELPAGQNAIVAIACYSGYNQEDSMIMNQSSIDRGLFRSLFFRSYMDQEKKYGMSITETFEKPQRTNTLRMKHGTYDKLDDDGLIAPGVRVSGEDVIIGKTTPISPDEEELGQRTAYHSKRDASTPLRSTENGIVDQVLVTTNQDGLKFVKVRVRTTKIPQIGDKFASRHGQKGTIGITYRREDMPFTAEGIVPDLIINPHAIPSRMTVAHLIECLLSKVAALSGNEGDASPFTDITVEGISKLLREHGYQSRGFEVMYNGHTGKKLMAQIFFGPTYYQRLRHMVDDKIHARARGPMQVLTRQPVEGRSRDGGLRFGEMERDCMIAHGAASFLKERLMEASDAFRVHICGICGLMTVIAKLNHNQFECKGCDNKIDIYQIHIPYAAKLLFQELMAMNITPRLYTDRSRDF
Sequence of DNA-directed RNA polymerase II subunit RPB9 (P27999 whole entry): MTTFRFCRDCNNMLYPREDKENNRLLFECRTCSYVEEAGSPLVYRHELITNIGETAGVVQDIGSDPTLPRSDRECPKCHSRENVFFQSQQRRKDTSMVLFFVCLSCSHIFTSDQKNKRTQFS
Sequence of DNA-directed RNA polymerases I, II, and III subunit RPABC1 (P20434 whole entry): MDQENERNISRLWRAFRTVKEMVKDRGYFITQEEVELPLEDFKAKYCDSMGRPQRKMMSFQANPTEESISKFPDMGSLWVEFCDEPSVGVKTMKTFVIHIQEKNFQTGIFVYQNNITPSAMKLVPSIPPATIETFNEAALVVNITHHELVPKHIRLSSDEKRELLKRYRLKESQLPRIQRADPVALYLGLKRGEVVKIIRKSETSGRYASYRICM
Sequence of DNA-directed RNA polymerase II subunit RPB11 (P38902 whole entry): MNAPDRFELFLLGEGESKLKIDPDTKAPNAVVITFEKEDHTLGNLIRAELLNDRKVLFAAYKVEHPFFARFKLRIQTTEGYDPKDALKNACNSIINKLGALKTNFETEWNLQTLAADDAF

DNA-directed RNA polymerase II subunit RPB1, P04050
listed as a hit [1]: yes
listed as a hit [2]: yes
listed as a hit [3]: yes
listed as a hit [4]: yes
listed as a hit [5]: yes

DNA-directed RNA polymerase II subunit RPB4, P20433
listed as a hit [6]: yes

DNA-directed RNA polymerases I, II, and III subunit RPABC1, P20434
listed as a hit [4]: yes

DNA-directed RNA polymerase II subunit RPB2, P08518
listed as a hit [7]: yes
